In the OligoGym collection:

These sequences were tested against AIG1 (assay: pooled miR-30 sensor sort-seq; sequence = guide strand). Details: shRNA.

Going from TTGGAAACAACTGTATTCTATG to TAGTTACACAGGATAGAGCAGT, the sensor-assay potency score (higher = more potent) rises from -0.738 to -0.722.

Going from TTATCAGTAATGACTTTGGGAA to ATAAAGGGCAGAACCGTCGTGT, the sensor-assay potency score (higher = more potent) rises from -0.914 to 0.238.

TAATATAAAGGGCAGAACCGTC gave a sensor-assay potency score (higher = more potent) of -1.19.

These sequences were tested against AK1 in the same assay as above. Details: shRNA.

First: TGTAATAGGTCTCCAGCCGCTT
Second: TACTTCTGCACGATCTTCTCAC
The sensor-assay potency score (higher = more potent) of the first is lower: -0.437 for the first, 0.346 for the second.

Going from TTGACCTTGCGCACAATGCCAC to TTTGATGGTCTCCTCATTGTCG, the sensor-assay potency score (higher = more potent) rises from -0.47 to -0.362.

Going from ATTGTCGTCCACACGCCCGCTG to TGCACGATCTTCTCACACTGGG, the sensor-assay potency score (higher = more potent) falls from -0.347 to -0.837.

Going from TAATAGGTCTCCAGCCGCTTTT to TTTGGAAGTATTGACTTTGGCC, the sensor-assay potency score (higher = more potent) rises from -1.38 to -0.356.

Going from TGTCTCCAGTGGAACCAGCTGC to TTGTCGTCCACACGCCCGCTGG, the sensor-assay potency score (higher = more potent) falls from -0.761 to -1.2.

Going from ATGATTTCCGACAGCTTCTTGC to TAGCCATCAATCAGGAAGCCTT, the sensor-assay potency score (higher = more potent) rises from -1.06 to -0.92.

First: TGCGTCCACATACAGCAGCAGT
Second: TCGCTCAAACTCTTCTCCTTGC
The sensor-assay potency score (higher = more potent) of the first is lower: -1.67 for the first, -0.418 for the second.

Compared with TGATGGTCTCCTCATTGTCGTC, TTGACTTTGGCCACCATGGCAT is higher in sensor-assay potency score (higher = more potent): -1.72 for the first, -0.482 for the second.

First: TCATTGTCGTCCACACGCCCGC
Second: TTCTCCTTGCTGCACCTCCCGC
The sensor-assay potency score (higher = more potent) of the first is higher: -0.841 for the first, -1.57 for the second.

First: TCCAACACTGTCTCCAGTGGAA
Second: TTTCCGACAGCTTCTTGCCCCT
The sensor-assay potency score (higher = more potent) of the first is lower: -1.08 for the first, -0.367 for the second.

Going from TTGATGGTCTCCTCATTGTCGT to TTGTAATAGGTCTCCAGCCGCT, the sensor-assay potency score (higher = more potent) falls from -0.675 to -0.883.

Compared with TACAGCAGCAGTGTGGGCTGTC, TCCACATACAGCAGCAGTGTGG is lower in sensor-assay potency score (higher = more potent): 0.332 for the first, -1.37 for the second.

These sequences were tested against AKR1A1 in the same assay as above. Details: shRNA.

Compared with TTGGATGTCACAAACAGCTCCT, TATAGTCCCATCAGCATTCTTG is lower in sensor-assay potency score (higher = more potent): 0.145 for the first, -0.715 for the second.

Compared with TTAGCTGCTTCATCTCTTCTGG, TTAACAGCTGCTTTTACCTGAC is lower in sensor-assay potency score (higher = more potent): -0.107 for the first, -0.112 for the second.

Compared with TACCTGACCAGGCTCACTCTTC, TAAGGGCATACTTAACAGCTGC is higher in sensor-assay potency score (higher = more potent): -0.753 for the first, -0.729 for the second.

Going from TAAAGGTGAAGTCAAACACCTT to TAGTGGGTGGAGTCGTAGCATA, the sensor-assay potency score (higher = more potent) falls from -1.29 to -1.36.

First: TGTCACAAACAGCTCCTCCCGA
Second: TTGATGTTCTGAAGGATTCGAG
The sensor-assay potency score (higher = more potent) of the first is lower: -0.337 for the first, -0.236 for the second.
